Results taken from PubChem BioAssay AID720519 (National Center for Advancing Translational Sciences (NCATS), 2013).
Records with an inconclusive call do not appear. Calls of active or inactive are those of the source. Calls come from the whole dose curve; as a rule, active = well fitted activation curve with a large enough effect; inconclusive = small, poorly fitted or top-dose-only effect; inactive = flat fitted curve, though single readings scatter.

Assay: qHTS for Inhibitors of Cell Surface uPA Generation: Confirmatory Assay for Cherry-picked Compounds; for inhibition: 0% is about no effect
Conditions: cell surface uPA activity generation, qHTS confirmation; series mostly up to 115 µM; inhibition: at the top concentration
How it was run: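 RAW 264.7 cells at 4000/well, incubated overnight, then treated with compounds. After 24 h at 37 C, viability was read by ATPlite luminescence. An increase in signal indicates blocked uPA-dependent LF entry.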
Potency is the fitted concentration of half-maximal effect.

Row | SMILES | inhibition | Potency
1 | Cc1ccc(Cl)cc1NC(=O)c1ccccc1OCC(=O)N1CCOCC1 | 1.32% (inactive) | 
2 | C=CCn1c(SCCN2C(=O)c3ccccc3C2=O)nc2scc(-c3ccc(F)cc3)c2c1=O | 5.25% (inactive) | 
3 | Cc1[nH]c2ccccc2c1C(=O)C(C)OC(=O)c1ccccc1NCCO (stereo not drawn) | -3.62% (inactive) | 
4 | Cc1ccc(Cl)c(N/C=C/C(=O)c2ccccc2)c1 | -2.75% (inactive) | 
5 | O=C(NNC(=O)c1ncc(Cl)c(Cl)c1Cl)c1ccc(F)cc1 | 1.74% (inactive) | 
6 | COc1ccc(C(CNC(=O)C(C)Oc2ccc(Br)cc2)N2CCCC2)cc1 (stereo not drawn) | -3.28% (inactive) | 
7 | Cc1cc(C)cc(S(=O)(=O)c2cn(C)c3cc(N4CCN(C)CC4)c(F)cc3c2=O)c1 | -2.26% (inactive) | 
8 | COC(=O)CCNS(=O)(=O)c1ccc2nsnc2c1 | -0.28% (inactive) | 
9 | S=C(Nc1ccccc1Oc1ccccc1)NC1CCCC1 | -3.1% (inactive) | 
10 | CN(C)C(=O)NC(NC(=S)Nc1ccccc1)C(Cl)(Cl)Cl (stereo not drawn) | -2.04% (inactive) | 
11 | Cc1cccc(C(=O)Nc2cc(=O)n(C)c(=O)n2C)c1 | -2.43% (inactive) | 
12 | Cc1nc(NC2CCCCC2)c2nnn(Cc3ccccc3Cl)c2n1 | -0.678% (inactive) | 
13 | CN(C(=O)c1ccccc1C(=O)OCC(=O)NCc1ccccc1)C1CCCCC1 | -2% (inactive) | 
14 | CCCCCOC(=O)Nc1nnc(CCCCC)s1 | 2.17% (inactive) | 
15 | Cc1oc(-c2ccccc2F)nc1CS(=O)(=O)CC(=O)NC1CCCC(C)C1C (stereo not drawn) | -0.805% (inactive) | 
16 | CCOC(=O)C1=C(C)N(Cc2ccccc2)C(=O)NC1c1ccc(OC)cc1 (stereo not drawn) | -1.56% (inactive) | 
17 | Cc1ccsc1/C=C(\C#N)C(=O)NC1CCS(=O)(=O)C1 (stereo not drawn) | -1.74% (inactive) | 
18 | O=C(CSc1ccc(Cl)cc1)Nc1ccc(C2SCCS2)cc1 | 0.585% (inactive) | 
19 | CC(C)C[C@H]1CN([C@@H](CC(C)C)CN2CCCC2CN2C(=S)NC[C@@H]2Cc2ccc(O)cc2)C(=S)N1CC1CCCCC1 (stereo partly drawn) | -2.13% (inactive) | 

Row | SMILES | inhibition | Potency
20 | Cc1ccc(CN2CCN(Cc3cc4ccccc4o3)CC2CCO)cc1 (stereo not drawn) | -0.556% (inactive) | 
21 | O=C(NCCCn1cccn1)C1CCC(=O)N(Cc2ccccc2F)C1 (stereo not drawn) | -0.984% (inactive) | 
22 | COCC(=O)N1CCC(n2nccc2NC(=O)c2ccccc2OC)CC1 | -3.69% (inactive) | 
23 | CCNC(=S)NNC(=O)C(c1ccccc1)c1ccccc1 | 1.11% (inactive) | 
24 | O=C(CSc1ccc(Cl)cc1)N1CCCC1 | -2.87% (inactive) | 
25 | O=C1NC(CCc2ccccc2)C(=O)N1Cc1ccccc1Cl (stereo not drawn) | 5% (inactive) | 
26 | O=C(O)CNC(=S)N(Cc1ccccc1)Cc1cccnc1 | -1.63% (inactive) | 
27 | CC1=CC(C)(C)N2C(=O)C3(NCCc4c3[nH]c3ccccc43)c3cc(C)cc1c32 (stereo not drawn) |  | 2330 nM (active)
28 | O=C(C1CCCCN1S(=O)(=O)c1ccc(F)cc1)N1CCN(c2ccccc2F)CC1 (stereo not drawn) | 0.855% (inactive) | 
29 | CN(C)CCNC(=O)Nc1ccc([N+](=O)[O-])cc1 | -1.38% (inactive) | 
30 | CC(C)(C)OC(=O)C[C@@H]1C/C=C\C[C@@H](CC(=O)N(CCO)Cc2ccccc2)C(=O)N[C@H](Cc2c[nH]c3ccccc23)COC1=O | -3.72% (inactive) | 
31 | CC1Cc2nc(SCC(=O)Nc3ccc4c(c3)OCO4)n(-c3ccc(F)cc3)c(=O)c2S1 (stereo not drawn) | -0.168% (inactive) | 
32 | CN(CC(=O)NCc1ccco1)CC(=O)Nc1c(Cl)cccc1Cl | 0.0178% (inactive) | 
33 | COc1ccc(CC(=O)OCC(=O)NNC(=O)c2ccccc2)cc1 | -3.04% (inactive) | 
34 | CCc1ccc(OCC(=O)N(Cc2cccs2)C2CCS(=O)(=O)C2)cc1 (stereo not drawn) | 0.364% (inactive) | 
35 | CC(C)c1ccc(NC(=O)COc2ccc(S(=O)(=O)N3CCOCC3)cc2)cc1 | -0.157% (inactive) | 
36 | CCn1nc(C)c(CNC(=O)C2CCC(=O)N(CCc3ccc(OC)cc3)C2)c1C (stereo not drawn) | -1.73% (inactive) | 
37 | CCC(C)Nc1cc(C)nc2ncnn12 (stereo not drawn) | -1.7% (inactive) | 
38 | Fc1cccc(Cl)c1CSc1ccc(-c2cccnc2)nn1 | -2.62% (inactive) | 
